Measured values as given in PubChem BioAssay AID1159577 (Broad Institute, 2015).
The whole screen tested about 1,300 compounds, of which about 240 (18%) were called active. Roughly 8% stayed inconclusive and do not appear here. Not all results are given here. Results with a measured potency or affinity are listed apart. Values without a mark were called inactive. The rule behind the calls is not given here.

Assay: HepG2 cell cytotoxicity, dose response, cytotoxicity control, cherry-picked samples (AID 1159577);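 note: 0% = neutral control wells and -100% = positive control wells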
Conditions: HepG2 cytotoxicity counterscreen, plate reader; series mostly up to 19.5 µM; activity change, negative = cytotoxicity: at the top concentration

| SMILES | activity change, negative = cytotoxicity |
| --- | --- |
| COc1cccc(C#Cc2ccc([C@H]3[C@@H](CO)N(C(=O)C4CCC4)[C@H]3C#N)cc2)c1 | 6.14% |
| C[C@H]1CN([C@@H](C)CO)C(=O)c2cc(NC(=O)Nc3cccc4ccccc34)ccc2O[C@H]1CN(C)C(=O)Nc1ccc(C(F)(F)F)cc1 | 4.51% |
| C[C@@H]1CN([C@H](C)CO)C(=O)c2cccc(NC(=O)Nc3cccc4ccccc34)c2O[C@@H]1CN(C)C(=O)Nc1ccc(C(F)(F)F)cc1 | 2.88% |
| COc1ccccc1S(=O)(=O)N[C@H]1CC[C@@H](CCn2cc(C3CCCC3)nn2)O[C@@H]1CO | 7% |
| COc1cccc(-c2cn(CC[C@@H]3CC[C@@H](NS(=O)(=O)c4ccccc4Cl)[C@H](CO)O3)nn2)c1 | 1.93% |
| COc1ccc(C#Cc2cccc(-c3nc(C(=O)N[C@@H]4CCN(Cc5ccccc5)C4)cc4c3[C@H](CCO)N(S(=O)C(C)(C)C)C4)c2)cc1OC (stereo partly drawn) | -5.33% |
| O=C(Nc1ccc(F)cc1)N1CCCCN2[C@H](C1)[C@H](c1ccc(C#Cc3ccccc3)cc1)[C@@H]2CO | -8.08% |
| O=C(Nc1ccc(F)cc1)N1CCCCN2[C@H](CO)[C@H](c3ccc(C#Cc4ccccc4)cc3)[C@@H]2C1 | 5.78% |
| CCC(=O)N1CC2(C1)[C@H](c1ccccc1)[C@H](CO)N2Cc1ccccc1OC | -15.2% |
| CC(C)(C)[S@](=O)N1Cc2cc(C(=O)NCc3ccccc3F)nc(-c3cccc(-c4ccncc4)c3)c2[C@@H]1CCO | 3.09% [at 21 µM] |
| COc1ccc(-c2ccc([C@@H]3[C@@H](CO)N4CCCCN(C(=O)c5ccc6c(c5)OCO6)C[C@@H]34)cc2)cc1 | -15.9% |
| COc1ccc(CNC(=O)c2cc3c(c(-c4cccc(-c5cccc(C#N)c5)c4)n2)[C@H](CCO)N([S@@](=O)C(C)(C)C)C3)cc1 | 8.03% [at 21 µM] |
| C[C@H]1CN([C@@H](C)CO)C(=O)c2c(c3ccccc3n2C)-c2ccccc2CO[C@H]1CN(C)S(=O)(=O)c1ccc([N+](=O)[O-])cc1 | 24.4% |
| N#C[C@@H]1[C@H](c2ccccc2-c2ccc(F)cc2)[C@H](CO)N1C(=O)NC1CCCC1 | -6.01% [at 21 µM] |
| Cc1ccccc1S(=O)(=O)N(C)C[C@H]1OCc2ccccc2-c2ccccc2C(=O)N([C@@H](C)CO)C[C@H]1C | 14.9% |
| CO[C@@H]1CN(C)C(=O)c2cc(NC(=O)c3nc4ccccc4s3)ccc2OC[C@H](C)NC[C@H]1C | -7.06% [at 18 µM] |
| CO[C@H]1CN(C)C(=O)c2cc(NC(=O)c3nc4ccccc4s3)ccc2OC[C@H](C)NC[C@@H]1C | 3.64% |
| CO[C@@H]1CN(C)C(=O)c2ccc(NC(=O)C3CC3)cc2OC[C@@H](C)N(Cc2cc(F)ccc2F)C[C@H]1C | 28.2% |
